Bioassay records: PubChem, National Center for Advancing Translational Sciences (NCATS)
Shown is part of a subset that was picked to be rich in hits.
Shiga inhibitor = A qHTS for Small Molecule Inhibitors of Shiga Toxin; Vero cells, Shiga toxin protein synthesis inhibition reporter; inhibition, % at 38.7 µM; 9.2% of 290,000 active; AID 2315, 2010; in the data active means inhibition mostly above about 28%, no sharp cut-off; inactive means mostly below about 43%; further: 0% is about no effect
Sm TGR block = qHTS Assay for the Inhibitors of Schistosoma Mansoni Peroxiredoxins | Schistosoma mansoni thioredoxin glutathione reductase (TGR), Q962Y6 | AID 485364, 2010 | Potency, µM (doses to about 114 µM), for inactives: at the highest dose activity change, negative = inhibition, most hits filed as inhibitors | purified TGR, DTNB reduction, TNB absorbance 405 nm | 3% of 360,000 active; further: potency means the concentration at half of the fitted maximal effect; on the % scale 0 is the no-effect control and ±100 the full control effect; nearly all actives have a fitted effect of over 60% in size
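First, TGR (20 nM dispensed) and NADPH were mixed with compound. Second, a 15 min room-temperature incubation followed. Third, further NADPH and then DTNB were added to start the reaction. Finally, TNB absorbance was monitored kinetically.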
CHX counter = Cycloheximide Counterscreen for Small Molecule Inhibitors of Shiga Toxin; max response, %; AID 2314, 2010; 12% of 300,000 active; cell reporter, cycloheximide protein synthesis inhibition counterscreen; in the data active means max response mostly above about 13%, no sharp cut-off; inactive means mostly below about 14%; further: read at 38.3 µM for the half of the compounds with a filed dose; 0% is about no effect
LmPK inhibitor = qHTS Assay for Inhibitors of Leishmania Mexicana Pyruvate Kinase (LmPK); Potency, µM (titrated, usually from 57.5 µM), for the others: top-dose activity change, negative = inhibition, usual class: inhibitors; AID 1721, 2009; Q27686; 0.37% of 290,000 active; purified LmPK, Kinase-Glo ATP luminescence, 1 h; further: potency means the concentration at half of the fitted maximal effect; on the % scale 0 is the no-effect control and ±100 the full control effect
Target sequence (Q27686 whole entry, looked up): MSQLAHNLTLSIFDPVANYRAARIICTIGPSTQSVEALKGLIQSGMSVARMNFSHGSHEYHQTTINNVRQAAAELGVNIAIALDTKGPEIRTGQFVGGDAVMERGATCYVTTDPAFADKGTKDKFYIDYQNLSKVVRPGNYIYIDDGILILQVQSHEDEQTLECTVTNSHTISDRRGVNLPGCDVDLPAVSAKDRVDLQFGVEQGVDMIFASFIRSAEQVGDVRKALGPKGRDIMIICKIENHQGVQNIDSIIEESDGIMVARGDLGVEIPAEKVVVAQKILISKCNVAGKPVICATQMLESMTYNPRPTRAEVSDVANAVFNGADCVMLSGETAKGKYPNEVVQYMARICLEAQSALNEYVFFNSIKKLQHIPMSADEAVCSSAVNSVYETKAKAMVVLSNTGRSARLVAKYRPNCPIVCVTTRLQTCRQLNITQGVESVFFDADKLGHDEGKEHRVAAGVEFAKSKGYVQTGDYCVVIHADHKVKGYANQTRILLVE
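Kinase-Glo luminescence read after 1 h RT reaction of 0.1 nM LmPK with 0.5 mM PEP and 0.1 mM ADP. Activity scaled between uninhibited and enzyme-free controls.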
FBPA Giardia inh = qHTS Assay for Inhibitors of Fructose-1,6-bisphosphate Aldolase from Giardia Lamblia; A8B2U2; purified Giardia FBPA; Potency, µM (highest dose often 59.6 µM), without a hit: at the highest dose activity, negative = inhibition, most hits filed as inhibitors; 0.71% of 290,000 active; AID 2451, 2010; further: potency means the concentration at half of the fitted maximal effect; on the % scale 0 is the no-effect control and ±100 the full control effect; nearly all actives have a fitted effect of over 55% in size
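Giardia FBPA (40 nM reagent) was preincubated 10 min at RT with compound (up to 57.5 uM final), then substrate plus GAPDH/TPI/NAD/arsenate coupling system with diaphorase/resazurin was added; resorufin fluorescence (525/598 nm) was read after 20 min.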
TbPYK inhibitor = qHTS of Trypanosoma Brucei Inhibitors; TbPYK enzyme, Kinase-Glo Plus ATP luminescence, 45 min; 0.12% of 410,000 active; Potency, µM (titrated, usually from 76.8 µM), without a hit: at the highest dose activity, negative = inhibition, hits mostly inhibitors; AID 624173, 2012; pyruvate kinase (Trypanosoma brucei), Q57TT1; further: potency means the concentration at half of the fitted maximal effect; on the % scale 0 is the no-effect control and ±100 the full control effect; nearly all actives have a fitted effect of over 50% in size
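Luminescent Kinase-Glo Plus end-point after 45 min room-temperature reaction of T. brucei pyruvate kinase started with 130 uM ADP (final). Buffer TEA 50 mM pH 7.2 with KCl, MgCl2, BSA, Tween-20; titration-based qHTS with fitted concentration-effect curves.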
The depositor's hits bear a star; ? = inconclusive; . = not tested or not shown; [ ] = dose if it differs, or a comment. Unless noted, the call rests on the fitted dose curve; in most records, active means well fitted curve in the direction sought with a large enough effect; inconclusive means small, poorly fitted or top-dose-only effect, or another doubt; inactive means no such curve, though single readings can be large; an effect the other way counts as inactive or inconclusive.

SMILES	Shiga inhibitor	Sm TGR block	CHX counter	LmPK inhibitor	FBPA Giardia inh	TbPYK inhibitor
CN(CC(=O)Nc1cccc(F)c1)C(=O)c1ccccc1Cc1ccccc1	.	-3.8%	.	.	.	6.1%
Cc1nc(-c2ccccc2)sc1-c1ccnn1C	81.3*	3.5%	34.8*	-5.6%	-10.4%	-5.0%
O=c1c(-c2ccccc2)nc2cnc(N3CCOCC3)nc2n1Cc1ccc(F)cc1	.	.	.	.	-2.5%	.
COc1cccc(N=c2oc3cc(O)ccc3cc2C(=O)NCC2CCCO2)c1 (stereo not drawn)	65.3	1.6%[57.1 µM]	12.8*	-8.9%	-4.9%	3.4%
CC(=O)Nc1ccc2nc(NC(=O)C(Cl)(Cl)Cl)sc2c1	7.8	-18.9%	-1.0	0.3%	12.4%	-3.1%
CC(C)CCOc1ncnc2c1sc1nc3c(cc12)CSC(C)(C)C3	-7.1	-22.7%	15.4*	-0.5%	4.6%	-11.7%
O=S1(=O)C=C[C@@H](COCc2ccccc2)N1Cc1ccc(Br)cc1	.	.	.	.	.	4.6%
CCOC(=O)c1c(NC(C)=O)c2c3c(sc2n1Cc1ccc(Cl)cc1)CCCC3	.	-4.2%	.	.	.	2.5%
Cc1cc(C)n2nc(C(=O)Nc3ccc(S(=O)(=O)N4CCCC4)cc3)nc2n1	1.6	1.3%	1.5	-2.4%	2.1%	2.0%
Cc1ccc(NC(=O)CN(C)S(=O)(=O)c2cccs2)cc1F	75.2*	12.3%	37.6*	-4.3%	-4.6%	-1.2%
COc1cccc(-c2nc(SCC(=O)NC3CCCC3)c(-c3ccccc3)[nH]2)c1	.	7.9%	.	.	.	-1.4%
CN1C(=O)CC(N2CCC(c3nc4ccccc4[nH]3)CC2)C1=O (stereo not drawn)	17.9	89.1µM*	-2.8	3.6%	-23.5%	-1.5%
Cn1c(CO)cnc1S(=O)(=O)Cc1ccc([N+](=O)[O-])cc1	17.6	28.2µM*	-0.6	0.2%	-2.0%	2.9%
O=C(NCc1ccccc1)C(c1ccncc1)N(C(=O)c1ccccn1)c1ccccc1 (stereo not drawn)	60.0*	-26.5%	24.9*	-8.7%	-3.4%	0.8%
CCCNC(=O)c1cc2cc([N+](=O)[O-])ccc2s1	-4.4	8.4%	1.1	0.3%	0.7%	-11.6%
COC(=O)N[C@@H](c1cccc(F)c1)C(C(C)=O)C(=O)OC (stereo partly drawn)	.	.	.	.	1.3%	.
Cc1ccccc1NC(=O)COC(=O)c1cc[n+]([O-])cc1	.	5.0%	.	.	.	-1.8%
Cc1c(Br)c(C(=O)NNC(=O)c2ccc(C(C)(C)C)cc2)nn1C	33.2	15.0%	27.0*	3.8%	5.9%	-1.9%
Cc1cccc(NC(=S)NCC23C=CC(O2)C2C(=O)N(c4ccc(Cl)cc4)C(=O)C23)c1 (stereo not drawn)	-7.1	3.16µM*	6.3	-5.9%	-2.9%	-23.0%
NNC(=O)C=C1CCN(c2ncc(C(F)(F)F)cc2Cl)CC1	6.6	-34.1%	18.3*	0.2%	-4.7%	-1.8%
CCOC(=O)c1ccccc1N/C=C/C(=O)c1ccccc1	.	.	.	.	.	1.0%
Nc1nnc(SCC(=O)OCC(=O)Nc2ccc(Br)cc2)s1	-13.6	6.1%	-1.4	0.3%	-3.7%	3.4%
Cc1ccc(NC(=O)c2nc(S(=O)(=O)Cc3ccccc3)ncc2Cl)cc1	23.2	3.16µM*	12.4	-3.7%	0.1%	5.9%
CCOC(=O)/C=C(\C)Sc1cc(=O)oc2ccccc12	16.2	22.4µM*	8.1	0.6%	2.4%	0.4%
O=c1c(O)c(-c2ccccc2)oc2ccccc12	.	.	.	.	0.8%	-2.8%
Cc1ccc(C(=O)NCCCN2CCOCC2)cc1	.	.	.	.	.	-1.2%
COc1ccccc1C(=O)NCc1ccc(-c2nc3ccccc3s2)cc1	57.6*	?	40.6*	0.9%	7.2%	-9.8%
O=C(CNC(=O)c1ccccc1)NCCc1nc2ccccc2[nH]1	4.5	-0.7%	0.9	-3.6%	-0.1%	-8.2%
COc1cccc(NC(=O)Nc2nc(SC(C)(C)C)ns2)c1	.	13.3%	25.3*	0.1%	-1.1%	-0.1%
